Sampled rows, rich in hits. Any-hit rate of the full collection: about 10%.
ALDH1A1 inh = inhibitors of human aldehyde dehydrogenase 1A1 | 220,000 compounds, 7.3% hits | P00352 | Potency, µM (doses to about 75.3 µM), without a hit: top-dose activity, negative = inhibition, most hits filed as inhibitors | Purified ALDH1A1, NADH fluorescence, propionaldehyde substrate | AID 1030;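 note: potency is the fitted concentration of half-maximal effect; plate controls were no enzyme wells and a reference inhibitor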
Target sequence (P00352 whole entry, looked up): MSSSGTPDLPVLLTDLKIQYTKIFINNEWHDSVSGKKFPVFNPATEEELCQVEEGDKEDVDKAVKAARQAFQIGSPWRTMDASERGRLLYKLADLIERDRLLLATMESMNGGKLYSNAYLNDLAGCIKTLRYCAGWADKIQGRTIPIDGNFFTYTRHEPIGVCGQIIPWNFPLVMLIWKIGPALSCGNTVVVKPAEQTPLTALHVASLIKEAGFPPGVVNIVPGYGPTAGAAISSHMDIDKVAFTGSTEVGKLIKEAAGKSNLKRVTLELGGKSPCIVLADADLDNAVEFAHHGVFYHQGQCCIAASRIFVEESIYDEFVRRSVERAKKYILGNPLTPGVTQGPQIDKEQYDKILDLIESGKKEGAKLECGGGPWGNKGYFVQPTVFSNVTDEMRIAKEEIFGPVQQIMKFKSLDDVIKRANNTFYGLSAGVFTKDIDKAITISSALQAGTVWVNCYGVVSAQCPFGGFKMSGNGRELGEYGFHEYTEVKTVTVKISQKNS
PNC assembly inh = inhibitors of perinucleolar compartment assembly; PC3M PTB-GFP, PNC prevalence imaging, 16 h; hits give low values; AID 2417; activity change (PNC), negative = inhibition, % at 10 µM; 140,000 compounds, 3.1% hits;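 active = readout at or below -70, meaning at least 70% loss of cells showing the perinucleolar compartment, a nuclear body marking cancer cells; inconclusive = readout between -30 and a set limit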;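 note: plate controls were DMSO wells for no effect and camptothecin positive control wells for full effect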
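Read-out is percentage of cells bearing a perinucleolar compartment, from automated 20x imaging of fixed, Hoechst-stained PC3M PTB-GFP cells. Cells were seeded 4 h, then exposed 16 h to compound (23 nl of library stock) in duplicate plates.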
LMNA splice mod = LMNA splicing modulation. HeLa LMNA splicing GFP/RFP minigene ratio, 48 h. 200,000 compounds, 0.01% hits. Potency, µM (doses to about 46.1 µM), for inactives: at the highest dose ratio change, negative = inhibition, actives largely listed as inhibitors; active = well fitted inhibition curve with a large enough effect in the signal ratio, with a control signal flat, not every such curve was filed as active; inconclusive = small, poorly fitted or top-dose-only effect, or effect the other way, or a change in a side signal; the % refers to the signal ratio; note: potency is the fitted concentration of half-maximal effect
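S3 HeLa stable clones carrying a lamin A-EGFP splicing minigene plus DsRed2 were seeded at 600 cells/well in Opti-MEM with 2% FBS, pin-dosed and incubated 48 h at 37°C. Acumen cytometry (488 nm) gave the GFP/RFP total-intensity ratio.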
HPGD block = inhibitors of human 15-hydroxyprostaglandin dehydrogenase (HPGD); P15428; purified HPGD, NADH fluorescence kinetic, PGE2 substrate; Potency, µM, inactives show at the highest dose activity change, negative = inhibition, hits mostly inhibitors; 150,000 compounds, 4.3% hits; AID 894; note: potency is the fitted concentration of half-maximal effect
Target sequence (P15428 whole entry, looked up): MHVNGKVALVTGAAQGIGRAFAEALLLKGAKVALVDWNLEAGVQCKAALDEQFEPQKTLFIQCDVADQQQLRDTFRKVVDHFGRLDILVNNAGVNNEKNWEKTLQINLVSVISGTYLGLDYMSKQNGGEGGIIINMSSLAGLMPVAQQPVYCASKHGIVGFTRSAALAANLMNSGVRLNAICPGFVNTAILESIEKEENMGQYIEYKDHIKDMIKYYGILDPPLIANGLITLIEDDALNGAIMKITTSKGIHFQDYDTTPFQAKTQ
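NADH formation kinetics: reaction with 30 uM PGE2 and 1 mM NAD+ (final), 20 nM enzyme, Tris-HCl pH 8 with Tween 20, after 15 min compound preincubation at room temperature. Fluorescence change, last versus first of five reads.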
ALOX12 inhib = 12-hLO (ALOX12) enzyme inhibition | purified 12-hLO, xylenol orange hydroperoxide absorbance | 150,000 compounds, 0.12% hits | P18054 | Potency, µM (titrated, usually from 57.1 µM), for inactives: at the top dose activity change, negative = inhibition, hits mostly inhibitors; active = well fitted inhibition curve with a large enough effect; inconclusive = small, poorly fitted or top-dose-only effect; note: potency is the fitted concentration of half-maximal effect; nearly all actives have a fitted effect of over 55% in size
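Purified human 12hLO (150 nM final) was preincubated with compounds for 15 min at room temperature in 25 mM Hepes pH 7.0, 0.01% Triton X-100, then reacted with 40 uM arachidonic acid for 30 min. Hydroperoxide was detected with ferrous iron/xylenol orange.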
The depositor's hits bear a star; ? = inconclusive; · = not tested or not shown; [ ] = remark or other dose. Unless noted, calls come from the whole dose curve; as a rule, active = well fitted inhibition curve with a large enough effect (not every such curve was filed as active); inconclusive = small, poorly fitted or top-dose-only effect, or another doubt; inactive = no such curve, though single readings can be large or run the other way. Unless noted, % is set by controls: 0 for no effect and ±100 for the full control effect.

SMILES | ALDH1A1 inh | PNC assembly inh | LMNA splice mod | HPGD block | ALOX12 inhib
CCN(CC)c1ccc(/C=C(\C#N)C(N)=O)cc1 | 32µM* | · | 21%[46 µM] | · | ·
O=C1C(Nc2ccccc2)=C2CCCC=C2N1c1ccccc1 | 13µM* | · | · | · | ·
CC1(C)CC(=O)C(/C=N/c2ccccn2)=C(O)C1 | 14µM* | -17 | -5% | -18% | -4%
CC(=O)N1CCN(C2c3cccc4cccc(c34)C2NS(=O)(=O)c2ccccc2)CC1 (stereo unspecified) | ? | 61 | -8% | -3% | 3%
O=C(O)CCCC(=O)Nc1cccc(C(F)(F)F)c1 | 0% | 24 | 3% | -7% | 1%
O=C(O)CCC(=O)Nc1ccc(N2CCCCCC2)cc1 | 11µM* | 16 | 2% | -16% | -17%
COC(=O)N1CCC2(CC1)CN(c1cccc(-c3ccccc3)c1)C2 | ? | · | · | ? | -8%
Cc1ccc(C2=NC(C)(C)N=C2SCC(=O)Nc2ccc(Cl)cc2)cc1 | 22µM* | 34 | -17% | -24% | -18%
COc1ccc(NC(=O)CC2C(=O)N(C)C(=S)N2CCc2ccccc2)cc1 (stereo unspecified) | 0.89µM* | ? | ? | -6% | -1%
C#CCCCO/N=C1/C[C@@H](O)[C@@H](O)[C@@H]2[C@@H]3C(=O)N(c4cccc(Oc5ccccc5)c4)C(=O)[C@H]3CC[C@H]12 | 15%[13.5 µM] | · | · | · | ·
Cc1nn(-c2ccccc2)c(C)c1NC(=O)COc1ccc(C#N)cc1 | 4% | -80* | 10% | -8% | 1%
CCC(CC)C(=O)Nc1ccccc1C(=O)OCc1cc(=O)n2nc(C3CCCCC3)sc2n1 | · | · | -8%[46 µM] | · | ·
O=C(CCNS(=O)(=O)c1cccc2nonc12)NCc1cccs1 | 20µM* | 52 | 0% | -17% | -6%
COc1ccc(C(=O)N2CCC[C@@]3(CCN(Cc4nccs4)C3)C2)cc1 | 8.9µM* | · | · | -24% | -1%
Cc1onc(-c2ccccc2)c1C(=O)Nc1nnc(N2CCCCCC2)s1 | ? | -108* | ? | -17% | 6%
CC(CN(C)C)NC(=O)c1ccc(Cc2nc3ccccc3[nH]2)cc1 (stereo unspecified) | 18% | · | · | -1% | 7%
Cc1ccccc1N=C1NC(=O)/C(=C/c2cccn2-c2cccc(C(=O)O)c2)S1 | -1% | · | 6%[1.84 µM] | · | ·
O=C(c1ccccc1)N1CCC(c2nc3c(nnn3Cc3ccco3)c(=O)[nH]2)CC1 | -6% | -2 | 1% | 14µM* | 5%
O=C(O)c1ccccc1C(=O)N1CCN(c2cccc(Cl)c2)CC1 | ? | ? | -2% | -8% | 8%
COCCNC(=O)CCCCCN1C(=O)CCC1=O | 12% | -16 | -3% | 16µM* | -1%
C=CCn1c(SCC(=O)NC(=O)NCc2ccco2)nc2sc(CC)cc2c1=O | ? | 32 | 3% | -14% | -7%
CN(C)c1ccc(C(=O)Nc2ccc(S(=O)(=O)NC3=NCCCCC3)cc2)cc1 | ? | ? | 1% | · | 0%
COc1ccc(CCNc2oc(-c3ccco3)nc2C#N)cc1 | ? | -100* | 0% | ? | -6%
CN(CC(=O)Nc1ccc(Cl)cc1)CC(=O)Nc1ccc(C(N)=O)cc1 | 32µM* | · | 10%[46 µM] | · | ·
COc1ccc(CNC(=O)C2CCN(S(=O)(=O)c3ccc4c(c3)CCCN4C(C)=O)CC2)cc1 | · | · | -10%[46 µM] | · | ·
SMILES | ALDH1A1 inh | PNC assembly inh | LMNA splice mod | HPGD block | ALOX12 inhib
Cc1csc(SCC(=O)Nc2ccc(S(=O)(=O)N3CCCC3)cc2)n1 | 14µM* | 15 | ? | -18% | 1%
CN1C(=O)CC(N2CCC(C(N)=O)(N3CCCCC3)CC2)C1=O (stereo unspecified) | 8% | -11 | 3% | -7% | -4%
C=CCc1ccc(OCC(O)CN2CCCCC2)c(OC)c1 (stereo unspecified) | -7% | -10 | 7% | -7% | 0%
CS(=O)(=O)Nc1cccc(-c2nc(NCc3cccs3)c3ccccc3n2)c1 | -23% | · | ? | ? | -8%
Nc1c(Br)cc2oc(-c3ccccc3)nc2c1Br | 7% | ? | -16% | -4% | 0%
Cc1cc(N/N=C/c2c(O)ccc3ccccc23)nc(-c2ccccc2O)n1 | 4% | 5 | ? | -20% | 3%
Cc1cccc(C#N)c1NC1=CC(=O)CC(C)(C)C1 | 7.9µM* | 22 | 10% | -14% | 0%
Oc1ccc(C=Nc2ccc(N3CCOCC3)cc2)c(O)c1 | -12% | 16 | -4% | -13% | -15%
Cc1ccc(C(=O)NCCn2cc(SCC(=O)Nc3cc(C)on3)c3ccccc32)cc1 | 13µM* | ? | -8% | -6% | -9%
CN(C)c1ccc(/C=C(\C#N)C(=O)c2ccccc2)cc1 | 7.1µM* | · | 20%[46 µM] | · | ·
Cn1ncc(Br)c1C(=O)NC(=S)N1CCN(c2ccccn2)CC1 | -17% | 25 | 5% | -10% | -1%
COc1ccc(OC)c(S(=O)(=O)N2CCC(C(=O)NCc3ccccc3)CC2)c1 | ? | 2 | 10% | -14% | 0%
Cc1nn(-c2ccccc2)c2sc(C(=O)N3CCCCC3)cc12 | 1.8µM* | -16 | ? | 4µM* | -16%
CN(Cc1cccs1)S(=O)(=O)c1cccs1 | ? | ? | 11% | 28µM* | 1%
CCCCn1c(N)c(N(CC)C(=O)C(c2ccccc2)c2ccccc2)c(=O)[nH]c1=O | 10% | · | -3%[46 µM] | · | ·
CCc1ccc(-c2c(C)sc(NC(=O)C3CCC3)c2C#N)cc1 | -22% | 55 | -9% | -10% | 1%
CCn1c(SCC(=O)N2CCCc3ccccc32)nc2ccccc2c1=O | ? | 34 | ? | -26% | -3%
CS(=O)(=O)c1ccc(C(=O)OCc2nnc(-c3ccc(Cl)cc3)o2)cc1[N+](=O)[O-] | -1% | · | · | · | ·
CC(C)c1nn2c(=O)cc(COC(=O)c3ccco3)nc2s1 | · | · | 18%[46 µM] | · | ·
Cc1ccc2[nH]c(=O)c(CN(Cc3ccc4c(c3)OCO4)Cc3nnnn3C3CCCC3)cc2c1 | 20µM* | -23 | ? | -27% | -18%
CCOC(=O)C1=C(C)N(c2ccc(OC)cc2)C(=O)/C1=C\c1cccs1 | 0% | 16 | 3% | -7% | 2%
CCc1nc(Cl)c(C#N)c2c1CCCC2 | 5% | -16 | 11% | -11% | -1%
Cc1c(Cl)c(C(=O)NC2CCCC2)nn1C | 0% | 17 | -3% | 35µM* | 4%
CCn1c(CNC(=O)c2cccs2)n[nH]c1=S | ? | -109* | 8% | -12% | -1%
CSc1ncc(C(=O)Nc2cc(Cl)ccc2C)c(-c2ccccc2)n1 | · | · | -17%[46 µM] | · | ·
COc1ccc(NC(=O)CCS(=O)(=O)c2ccc3c(c2)CCCN3C(C)=O)cc1 | ? | 94 | 6% | -6% | -5%
Cc1ccc(C(C)C)c(OCc2ccc(C(=O)N/N=C/c3ccc(O)c(O)c3)cc2)c1 | -5% | -124* | ? | ? | -3%
Cc1cc(C)nc(SCC(=O)c2ccc(O)cc2O)n1 | 11% | -92* | -5% | -19% | 1%
